# Screen size: about 290,000 compounds; about 3,000 (1%) were called active. What follows is part of a selection rich in actives, with near analogues and random picks from the rest. Unmarked numbers belong to inactive results. No stated cut-off is given here; in the data, active means inhibition mostly above about 36% (no sharp cut-off); inactive means mostly below about 34%.
# Assay: inhibition of NOD1-driven NF-kB reporter – cell-based, luminescence, uHTS, primary screen (AID 1578);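 further: HEK-293T reporter cells stimulated with the NOD1 agonist gamma-tri-DAP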
# Conditions: NOD1-driven NF-kB luciferase reporter cells, at 4 µM, active compounds read high
row,Compound,inhibition
1,Cc1ccccc1C1C(=O)c2ccccc2C1=O,-39.1%
2,CN1CCN(c2nc(-c3cccc([N+](=O)[O-])c3)nc3ccccc23)CC1,-0.7%
3,Cc1c(C)c2c(OCC(=O)N3CCC(C(=O)NCC(C)C)CC3)cc3c(c2oc1=O)CCC(C)(C)O3,-19.1%
4,O=C(O)CCCC(=O)Nc1ccc(N=Nc2ccccc2)cc1,-13.6%
5,CCCC(=O)c1ccc2c(c1)OCCO2,1.3%
6,O=C(O)Cc1sc(-c2ccccc2Cl)nc1-c1ccccc1,44% (active)
7,Fc1cccc(/C=N/Nc2ccc3ccccc3n2)c1,2.4%
8,Cc1[nH]nc(SCC(=O)NCc2ccc(Cl)cc2)c1[N+](=O)[O-],-33.8%
9,CC1c2[nH]c3ccccc3c2C[C@H]2C(=O)N(CCO)CC(=O)N12 (some centres not stated),-2.7%
10,O=c1c(Cc2ccc(F)cc2)c(O)ccn1C1CCCCC1,-17.4%
11,O=C(c1ccc(N2CCN(S(=O)(=O)c3ccccc3)CC2)c([N+](=O)[O-])c1)N1CCOCC1,-3.7%
12,Cc1nn(CCC#N)c(N)c1C1(O)C(=O)Nc2c(Cl)cc(Cl)cc21 (configuration not stated),-6.9%
13,N#CCSc1n[nH]c2nc3c(c(=O)n12)C1(CCCCC1)Cc1ccccc1-3,48% (active)
14,COc1cc(CN2CCCCCC2)cc(OC)c1OC,-23%
15,CCOC(=O)c1cc(C(=O)c2cc(Br)ccc2O)coc1=N,-15.1%
16,Cc1ccc2occ(/C=N/NC(=O)c3ccccc3C)c(=O)c2c1,49% (active)
17,CC1=CC(C)(C)N2C(=O)C3(C(C#N)=C(N)Oc4cc(C)oc(=O)c43)c3cccc1c32 (configuration not stated),-1.1%
18,COc1ccc(-c2cc(-c3ccccc3)nc(Cl)n2)cc1OC,12%
19,O=S(=O)(NC1CCCCC1)c1ccc(Br)s1,-13.1%
20,O=C(c1ccc2nc(-c3ccco3)c(-c3ccco3)nc2c1)N1CCN(c2ccccc2)CC1,3.4%
21,O=C(O)c1cccc(N/N=C/c2ccc(F)c(F)c2)c1,-12.4%

row,Compound,inhibition
1,Clc1ccccc1-c1ccc(CN2CCN(c3ccccc3)CC2)o1,7.9%
2,O/N=C/c1ccccc1Oc1ccccc1,22.6%
3,Cn1c(=S)[nH]c2[nH]c(=O)cnc2c1=O,-2.8%
4,CCc1ccccc1NC(=O)Nc1cccn(Cc2ccccc2F)c1=O,-23.3%
5,C/C(=N\N=c1/sc2ccccc2n1C)c1ccccn1,-61.2%
6,COCc1cc(Sc2ccc(Cl)cc2)nc(C)n1,-2.4%
7,Cc1cc(=O)oc(C)c1C(=O)OCC(=O)c1ccc(Br)cc1,-27.3%
8,COc1ccc(/C=C/c2nc3ccccc3n2Cc2ccccc2OC)cc1,5.5%
9,Cc1nc2c(c(C)nn2-c2ccccc2)c(C)c1Cl,6.2%
10,Cn1c(N2CCC(C(N)=O)CC2)nc2c1c(=O)n(Cc1ccc(Cl)cc1)c(=O)n2C,-1.5%
11,O=C(c1cc2ccccn2n1)N1CCN(c2cccc(C(F)(F)F)c2)CC1,19.8%
12,COc1cc(NC(=O)CN(c2ccc(C)cc2)S(=O)(=O)c2c(C)noc2C)cc(OC)c1,-34.4%
13,O=C(c1ccc(Cl)c([N+](=O)[O-])c1)N1CCN(c2ccccn2)CC1,-1.9%
14,CC(C)Oc1cccc(NC(=O)c2cnccc2C(F)(F)F)c1,-4.2%
15,O=C(NNS(=O)(=O)c1ccccc1)c1ccc(F)cc1,-11.4%
16,CCc1ccccc1NC(=O)Nc1ccc(F)cc1,-25.3%
17,COc1c(C)cc(C(=O)C2CCCN(S(=O)(=O)c3c(C)noc3C)C2)cc1C (configuration not stated),48.6% (active)
18,COC(=O)c1ccc2nc(-c3ccc4c(c3)OCO4)cn2c1,68.3% (active)
19,COc1ccc(/C=C2\CCC/C(=C\c3ccc(OC)c(OC)c3OC)C2=O)c(OC)c1OC,-1%
20,CN(C(=O)CN1CCN(c2ccccc2F)CC1)C1CCCc2ccccc21 (configuration not stated),-20.5%
21,Cc1cc(NC(=O)CSc2nnc(CNC(=O)c3ccc(F)cc3)o2)no1,-38.1%

row,Compound,inhibition
1,O=c1ccc(Cl)n[nH]1,61.4% (active)
2,COc1ccccc1P(=O)(Cc1ccccc1[N+](=O)[O-])c1ccccc1 (configuration not stated),-7.4%
3,Cc1csc(NC(=O)CSc2nc(C(C)C)nc3ccccc23)n1,12.9%
4,COc1ccc(/C=C(\C#N)c2nc3ccccc3[nH]2)cc1O,12%
5,Cc1cccc(N2CCN(C(=O)c3ccc4nc(-c5ccco5)c(-c5ccco5)nc4c3)CC2C)c1 (configuration not stated),60.5% (active)
6,Cc1oc2c(c(=O)c1C)C(=O)CC(c1ccccc1)C2 (configuration not stated),-15.6%
7,CCCC(O)(CCC)C(=O)NN(C(=O)CCl)c1cccc(C)c1,75% (active)
8,O=Cc1cc(CCC(=O)O)ccc1O,63% (active)
9,Nc1ccc(S(=O)(=O)Nc2nccc(/C=C/c3ccc([N+](=O)[O-])cc3)n2)cc1,14%
10,O=[N+]([O-])c1cccnc1N/N=C/c1ccccc1O,-18.6%
11,CC(=O)C1=C(O)C(=O)N(Cc2ccco2)C1c1cccc(F)c1 (configuration not stated),-28%
12,CCO[C@H]1OC(C(=O)NC2CC2)=C[C@@H](c2ccc(C(F)(F)F)cc2)[C@@H]1CCCO,1.4%
13,CCCCn1c(SCC(=O)Nc2cc(C(F)(F)F)ccc2Cl)nnc1C(CC)N(C)C (configuration not stated),-47.6%
14,Nc1c(N2CCCCC2)c2ccccc2oc1=O,-15%
15,CCOC(=O)c1c(C)oc2c1c(C=NCCC(=O)O)c(O)c1ccccc12,-16.5%
16,CN1C/C(=C/c2ccsc2)C(=O)/C(=C/c2ccsc2)C1,-44.5%
17,CC1=C(C(=O)OCc2ccccc2)C(c2cccc([N+](=O)[O-])c2)NC(=O)N1 (configuration not stated),13.3%
18,C=CCn1cc(C(C)=O)c(=O)[nH]c1=O,-20.3%
19,CCN(CC)C(=O)c1ccc(Nc2nnc(-c3ccc(O)cc3)c3ccccc23)cc1,72.7% (active)
20,O=C(/C=C/c1ccccc1)Nc1cc(C(=O)O)cc(C(=O)O)c1,-46.3%
